In all, about 5,500 compounds went through this assay and about 2,000 (36%) were called active. About 18% were inconclusive and are not listed. Cut-off read from the data, not from the text of the source: active = normalized growth mostly below about 0.91 (no sharp cut-off); inconclusive = no clear call, values can overlap the other calls; inactive = mostly above about 0.92. Some of the results follow.
Assay: chemical genetic growth profiling, strain panel (AID 1159580);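 note: tested at 20 µM; growth read once vehicle control cultures reached saturation at 30 °C; 1 = growth at the plate median or of vehicle wells; lower values mean less growth of the strain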
Settings: growth OD
[1] = S. cerevisiae deletion strains, locus YAL013W, strain DEP1, hits give low values
[2] = S. cerevisiae deletion strains, locus YBR229C, strain ROT2, hits give low values
[3] = S. cerevisiae deletion strains, locus YDL101C, strain DUN1, hits give low values
[4] = S. cerevisiae deletion strains, locus YDR150W, strain NUM1, hits give low values
[5] = S. cerevisiae deletion strains, locus YEL061C, strain CIN8, hits give low values
[6] = S. cerevisiae deletion strains, locus YGR078C, strain PAC10, hits give low values
[7] = S. cerevisiae deletion strains, locus YHR030C, strain SLT2, hits give low values
[8] = S. cerevisiae deletion strains, locus YHR087W, strain rtc3, hits give low values
[9] = S. cerevisiae deletion strains, locus YJL187C, strain SWE1, hits give low values
[10] = S. cerevisiae deletion strains, locus YJR043C, strain POL32, hits give low values
[11] = S. cerevisiae deletion strains, locus YJR075W, strain HOC1, hits give low values
[12] = S. cerevisiae deletion strains, locus YLR039C, strain RIC1, hits give low values
[13] = S. cerevisiae deletion strains, locus YLR058C, strain SHM2 (second series), hits give low values
[14] = S. cerevisiae deletion strains, locus YLR085C, strain ARP6, hits give low values
[15] = S. cerevisiae deletion strains, locus YLR262C, strain YPT6, hits give low values
[16] = S. cerevisiae deletion strains, locus YML094W, strain GIM5, hits give low values
[17] = S. cerevisiae deletion strains, locus YMR219W, strain ESC1, hits give low values
[18] = S. cerevisiae deletion strains, locus YMR263W, strain SAP30, hits give low values
[19] = S. cerevisiae deletion strains, locus YNL153C, strain GIM3, hits give low values
[20] = S. cerevisiae deletion strains, locus YNL298W, strain CLA4 (second series), hits give low values
[21] = S. cerevisiae deletion strains, locus YNL322C, strain KRE1, hits give low values
[22] = S. cerevisiae deletion strains, locus YNR030W, strain Alg12, hits give low values
[23] = S. cerevisiae deletion strains, locus YPL055C, strain LGE1, hits give low values
[24] = S. cerevisiae deletion strains, locus YPL241C, strain CIN2, hits give low values
[25] = S. cerevisiae deletion strains, locus YPR135W, strain CTF4, hits give low values
[26] = S. cerevisiae strains, strain wild type, hits give low values
[27] = S. cerevisiae deletion strains, locus YCL061C, strain MRC1, hits give low values
[28] = S. cerevisiae deletion strains, locus YOL006C, strain TOP1, hits give low values

Measured: normalized growth

CC(=O)/C(=C\N(C)C)Sc1nnc(C(F)(F)F)n1C
inactive: [1] 1.06 | [2] 1.03 | [3] 0.968 | [4] 1.02 | [5] 1.01 | [6] 1.01 | [7] 1.06 | [8] 1.04 | [9] 0.998 | [10] 1.01 | [11] 0.987 | S. cerevisiae deletion strains, locus YKL190W, strain CNB1, hits give low values 0.993 | [12] 1.05 | [13] 1 | [14] 1.16 | [15] 1.01 | [16] 1.06 | [17] 1.02 | [18] 1.01 | S. cerevisiae deletion strains, locus YNL128W, strain TEP1, hits give low values 1.01 | [19] 1.02 | [20] 1.03 | [21] 1 | [22] 1.02 | [23] 1.09 | [24] 1.1 | [25] 1.21 | [26] 1.01

CC(=O)/C(=C\N(C)C)Sc1ccc(Cl)cc1
active: [1] 0.883 | [2] 0.82 | [27] 0.838 | [3] 0.897 | [6] 0.817 | [8] 0.832 | [10] 0.888 | [11] 0.776 | [13] 0.817 | [17] 0.86 | [18] 0.839 | [19] 0.793 | [21] 0.819
inactive: S. cerevisiae deletion strains, locus YDL134C, strain PPH21, hits give low values 0.976 | [4] 0.859 | [5] 0.989 | [7] 1.02 | [12] 0.876 | [14] 1.12 | [15] 0.873 | [16] 1.07 | [20] 1.03 | [22] 1.03 | [28] 1.09 | [23] 0.933 | [24] 0.937 | [25] 1.29 | [26] 0.975

Cc1c(-n2cccc2)cc2c(c1[N+](=O)[O-])C(C)(C)CC2(C)C
inactive: [1] 1.01 | [2] 1.01 | [27] 1.01 | [3] 1.02 | [4] 1.02 | [5] 1 | [6] 1.02 | [7] 1.05 | [8] 1.01 | [9] 1.02 | [10] 1.01 | [11] 1.05 | [12] 1.06 | [13] 0.994 | [14] 1.01 | [15] 1.07 | [16] 1.02 | [17] 1.02 | [18] 1 | [19] 0.998 | [20] 1.04 | [21] 1.02 | [22] 1.01 | [28] 1.03 | [23] 1 | [24] 1 | [25] 1.04
